Data on 27 compounds can be found in PubChem BioAssay AID1063 (University of Pittsburgh Molecular Library Screening Center, 2008).

The structures appear in SMILES notation. The whole screen tested about 200,000 compounds, of which about 18,000 (9%) were called active. Shown is part of a subset that was picked to be rich in actives. Values without a mark were called inactive. Cut-off read from the data, not from the text of the source: active = inhibition above about 50%; inactive = the rest.

This assay can be described thus: antileishmanial activity against promastigotes – primary screen (AID 1063).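 Note: promastigotes grown with compound for 44 hours at 28 °C.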 The conditions noted are these: Leishmania major promastigotes, resazurin fluorescence viability; at 10 µM; active compounds read high.
For the compound `COc1cccc2cc(/C(C)=N/NC(=O)c3ccco3)oc12`, the inhibition is 31%.
In the case of `Cc1ccccc1N1C(=O)C(Oc2ccc(Cl)cc2)C1CNCC1CCCO1` (configuration not stated), the inhibition was 14.7%.
In the case of `Cc1ccccc1NC(=O)CNc1ccccc1N1CCCCC1`, the inhibition was 21.9%.
As for `COc1ccc(CN2CCNC(=O)C2CC(=O)N(C)Cc2ccccn2)cc1OC` (configuration not stated), the inhibition is 0.79%.
As to `COc1ccc(Cc2nnc(NC(=O)c3cc(OC)c(OC)c(OC)c3)s2)cc1OC`, the inhibition was -2.97%.
With `O=C(NCCCCCCNC(=O)NCc1ccco1)NCc1ccco1`, the inhibition is -3.59%.
The result for `OCCC1CN(Cc2ccccc2-c2ccco2)CCN1Cc1ccsc1` (configuration not stated) reads 9.42%; that for `COc1ccc(NC(C)=O)cc1NC(=O)CN1CCN(c2ccccn2)CC1`, -3.06%.
For the compound `CCOc1ccccc1C(=O)NCCCn1ccnc1`, the inhibition was 0.51%.
For `Cc1nc(-c2ccc(Cl)cc2)sc1C(=O)CBr`, the inhibition was -12.4%.
Turning to `CCOC(=O)N1CCN(C(=O)c2cc3c(-c4ccc(Cl)cc4)nn(C)c3s2)CC1`, the inhibition was 10.6%.
In the case of `O=C(CN1C(=O)c2cccc3cccc(c23)C1=O)N1CCCCC1`, the inhibition was 89.8% (active).
Take `CCn1c(CNc2ccc(OC)cc2)nnc1SCC(=O)c1ccc(OC)cc1`: the inhibition is 70.5% (active).
As to `Cc1ccc(CN(C)CC(=O)Nc2cccc([N+](=O)[O-])c2)o1`, the inhibition was 8.58%.
As to `CCOC(=O)CN(C)Cc1c[nH]c2ccccc12`, the inhibition is -1.3%.
The figure for `Cc1[nH]c2ccccc2c1SCC(=O)Nc1nccs1` is 2.27%; for `O=C(NNC(=O)c1cc2c(s1)CCCC2)c1ccccc1` it is 78.1% (active).
On to `CCCCCCCCc1c(O)nc(-n2[nH]c(C)c(CCO)c2=O)[nH]c1=O`, for which the inhibition was -4.27%.
The figure for `Cc1cc(NS(=O)(=O)c2ccc(NC(=O)c3cccc(OC(F)F)c3)cc2)nc(C)n1` is -1.79%; for `COc1ccc(C)cc1NC(=O)c1ccc(-c2ccc(C(C)=O)cc2)o1` it is -4.3%.
With `CC(=O)c1ccccc1NC(=O)CC1(CC(=O)O)CCCCC1`, the inhibition is 3.25%.
The figure for `O=C(c1ccc(CSc2ccccc2)cc1)N1CCCCCC1` is -6.75%; for `CCCN(CCC)CCNC(=O)c1cc2c(C)nc3ccccc3c2o1` it is 56.9% (active); for `CC(=O)c1sc(NC(=O)C2=NN(c3ccccc3)C(=O)CC2)nc1C` it is 2.95%.
Regarding `O=C(c1ccc(S(=O)(=O)N2CCOCC2)cc1)N1CCN(c2ccccc2)CC1`, the inhibition is -2.9%.
The result for `Cc1cc(C)c(S(=O)(=O)NCCCN2CCOCC2)cc1Br` reads 94.6% (active); that for `Cc1ccccc1OCCOc1ccc([N+](=O)[O-])cc1/C=N/n1cnnc1`, 37.6%.
